HCMV antiviral: blocks human cytomegalovirus replication | hit rate 4.5% among 410,000 | HFF cells, HCMV-luciferase reporter, 72 h; active compounds read low | activity change, negative = inhibition, % at 57.5 µM; in the data active = activity change below about -60%; inconclusive = no clear call, values can overlap the other calls; inactive = above about -39%
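Compounds were evaluated in HFFs infected with an HCMV luciferase reporter virus (MOI 1 PFU/cell). Luciferase in lysates collected 72 h post infection served as the replication measure.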
VACV Venus inh: inhibitors of vaccinia virus (Venus reporter); Potency, µM (titrated, usually from 36.5 µM), without a hit: top-dose activity change, negative = inhibition, most hits filed as inhibitors; Vaccinia virus Venus reporter expression, fluorescence; hit rate 0.46% among 330,000; AID 720580; calls by dose curve; tested in A549 cells; note: potency is the fitted concentration of half-maximal effect; nearly all actives have a fitted effect of over 30% in size
FMDV antiviral: antivirals against foot and mouth disease virus | Potency, µM (series often up to 57.9 µM), inactives show top-dose activity change, negative = inhibition, actives largely listed as inhibitors | hit rate 1.2% among 410,000 | FMDV antiviral cell-based qHTS; calls by dose curve; tested in HEK293T cells; note: read-out not given here; potency is the fitted concentration of half-maximal effect; nearly all actives have a fitted effect of over 45% in size
VACV mCherry inh: vaccinia inhibition (mCherry reporter) | Vaccinia virus mCherry reporter infection, fluorescence | Potency, µM (series often up to 36.5 µM), without a hit: at the highest dose activity change, negative = inhibition, hits mostly inhibitors | hit rate 0.63% among 310,000 | AID 720579; calls by dose curve; tested in A549 cells; note: potency is the fitted concentration of half-maximal effect; nearly all actives have a fitted effect of over 35% in size
HCV inh: HCV inhibition; Potency, µM (top dose mostly 41.8 µM), without a hit: at the top dose activity change, negative = inhibition, most hits filed as inhibitors; AID 651820; hit rate 3.4% among 340,000; Huh7.5.1 HCVcc-Cre infection, luciferase reporter, 44 h; active = well fitted inhibition curve with a large enough effect; inconclusive = small, poorly fitted or top-dose-only effect, or another doubt; inactive = no such curve, though single readings can be large or run the other way; note: potency is the fitted concentration of half-maximal effect
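Cells (1,000/well) were plated 4 h before compound, then infected with HCVcc-Cre virus (~0.5 moi). After 44 h further culture, infection was read as luciferase luminescence following a 15 min substrate incubation at room temperature.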
Active calls of the source: *; i = inactive; u = inconclusive; x = no result given; [ ] = another dose, or the depositor's remark. Hits are enriched below; roughly 7.3% of the tested compounds scored in any of these assays. % is set by controls: 0 for no effect and ±100 for the full control effect.

SMILES	HCMV antiviral	VACV Venus inh	FMDV antiviral	VACV mCherry inh	HCV inh
Cn1nc(C(C)(C)C)c([N+](=O)[O-])c1C(=O)Nc1ccccc1	-24.4	-12.2%	-0.1%	-11.2%	13.3%
CC(OC(=O)C1CCN(S(=O)(=O)c2ccc(C(C)(C)C)cc2)CC1)C(=O)N1CCOCC1 (configuration not stated)	1.1	-2.6%	-14.3%	-14.0%	3.9%
COc1ccc(Nc2cc(C)c3cc(NC(=O)c4cc(OC)cc(OC)c4)ccc3n2)cc1	-77.1*	u	-4.8%	-23.2%	x
COC(=O)CC(=O)CC(NS(=O)(=O)c1ccc(C)cc1)c1ccccc1 (configuration not stated)	62.6	x	x	x	x
O=C1c2ccc(-c3nc4ccccc4o3)cc2C(=O)N1Cc1cccnc1	-25.4	-1.3%	x	-15.4%	7.1%
Cc1c(C(=O)NCCc2ccccc2)oc2ccc(S(=O)(=O)N3CCC4(CC3)OCCO4)cc12	-15.3	-13.1%	u	-10.7%	11.2µM*
COc1ccc(-c2cccc(NC(=O)c3cccs3)c2)nn1	-14.1	-17.1%	4.0%	-1.9%	3.55µM*
CC(=O)CSc1ncnc2sc3c(c12)CCCC3	6.0	-17.4%	-10.6%	-15.2%	10µM*
OCCN(CCO)c1ncnc2c1sc1nc(N3CCOCC3)c3c(c12)CCCC3	-5.4	x	-16.5%	x	u
Cn1c(=O)c(-c2ccc(F)cc2)nc2cnc(Nc3ccccc3)nc21	x	x	-2.0%	x	x
COc1ccccc1C1NC(c2ccc3c(c2)OCO3)=CC(c2cc(Br)ccc2O)N1 (configuration not stated)	x	8.8%	x	28.5%	x
CCC1=Nc2cc(C(=O)NC3CCC(C)CC3)ccc2Sc2ccc(C)cc21 (configuration not stated)	-81.8*	u	-12.2%	u	x
O=C(Cn1c(=O)oc2cc(S(=O)(=O)NCc3ccccc3)ccc21)N(CCO)Cc1ccccc1	u	-19.5%	38.2%	-18.3%	x
CC(C)C(=O)N1c2ncnn2C2(CCCCC2)[C@@H]2CCCC[C@@H]21	-110.8*	-11.1%	-27.4%	-15.3%	x
O=C(CCc1c[nH]c2ccccc12)N/N=C/c1ccc2c(c1)OCO2	-13.7	-17.4%	29.7%	-14.3%	12.6µM*
CCN(CC)c1ccc(C=C2C(=O)NC(=S)NC2=O)cc1	-28.6	x	22.4µM*	x	u
O=C(Nc1sc2c(c1C(=O)NCc1cccnc1)CCCC2)c1ccco1	38.8	x	-13.8%	x	7.94µM*
Cc1ccc(S(=O)(=O)N2CCN(c3ccnc4cc(Cl)ccc34)CC2)cc1	-61.2*	-4.1%	-9.5%	-12.8%	u
Cc1noc(C)c1COc1cccc(C(=O)Nc2ccc(Br)cc2F)c1	12.4	u	-25.5%	u	2.82µM*
COc1ccc(-c2onc(C)c2C)cc1S(=O)(=O)Nc1cc(Cl)ccc1C	30.8	u	65.4%	-3.9%	x
COc1ccc(NC(=O)NC2CCCc3ccccc32)c(OC)c1 (configuration not stated)	-4.6	-16.9%	-22.7%	-11.7%	u
COc1ccc(S(=O)(=O)NCC(c2ccco2)N2CCN(c3ccccc3F)CC2)cc1C (configuration not stated)	30.8	-15.3%	0.5%	-10.5%	x
COc1ccccc1-c1cc(NC(=O)COc2ccccc2Cl)n(-c2ccccc2)n1	17.9	-3.9%	-10.6%	-7.3%	x
Cc1cc(/C([O-])=C(/C(=S)Nc2ccc(F)cc2)[n+]2ccccc2)c(C)n1-c1ccc(F)cc1	13.2	x	-5.7%	x	14.1µM*
Cc1ccccc1OCCCCCNCCO	25.2	x	-15.7%	x	u
SMILES	HCMV antiviral	VACV Venus inh	FMDV antiviral	VACV mCherry inh	HCV inh
COc1ccc(S(=O)(=O)N2CCCCC2c2cc(C(=O)NCc3ccccc3)no2)cc1 (configuration not stated)	-61.5*	-5.6%	1.3%	i	x
CCc1ccc(-n2c(=O)c3sc4ccccc4c3n(Cc3cccc(F)c3)c2=O)cc1	4.4	3.2%	-4.0%	-3.9%	x
Cc1cccc(CSc2nnc(CCCCCN)o2)c1	-75.9*	-2.8%	-19.4%	-1.8%	x
CC12CCC(C(=O)N(CCCN3CCN(Cc4ccccc4)CC3)C1=O)C2(C)C (configuration not stated)	-90.3*	0.7%	-20.6%	-1.6%	2.2%
CN1C/C(=C/c2cccnc2)C(=O)/C(=C/c2cccnc2)C1	-91.6*	u	3.16µM*	u	u
O=S(=O)(c1ccc2ncsc2c1)N1CCN(c2nc(-c3cccs3)nc3ccccc23)CC1	x	-19.4%	x	i	x
COc1ccc(NC(=O)C2=CC(c3ccc(C)cc3)=NS(=O)(=O)N2C)cc1OC	-62.1*	-10.9%	u	i	u
COc1cc(OC)c(NC(=O)CSc2nccn2C)cc1Cl	9.9	-0.7%	-19.0%	-2.7%	x
CCC(C)N1C(=O)/C(=C\c2cnc(N(C)C)nc2)C(=O)NC1=S (configuration not stated)	-39.2	12.0%	22.4µM*	6.7%	14.7%
COc1ccc(-c2oc3ccccc3c2C#Cc2cncn2C)cc1	5.2	u	6.7%	u	2.82µM*
O=C1CCCCN1CCC(=O)N1CCOc2ccc(C(O)C3CCCCC3)cc2C1 (configuration not stated)	x	-7.7%	-13.1%	-11.0%	x
Cc1ccc(-n2ncc(C(=O)N3CCN(Cc4ccccc4)CC3)c2C2CCN(C(=O)OC(C)(C)C)CC2)c(C)c1	15.1	-8.2%	u	-5.1%	x
CCOC(=O)c1cc(-c2ccccc2)sc1NC(=O)CN1C(=O)c2ccccc2C1=O	-10.9	-6.0%	-17.9%	x	-5.2%
O=C(Nc1ccc(Cl)cc1)Nc1ccc2c(c1)N1CCN=C1S2	u	u	0.0%	-21.0%	10µM*
COc1ccc(Nc2cc(C)c3cc(NC(=O)Cc4c(F)cccc4Cl)ccc3n2)cc1	u	-19.9%	-29.3%	-11.4%	x
CCCN1C(=O)/C(=C/c2ccncc2)SC1=S	-22.0	-5.2%	0.0%	-13.0%	1.8%
O=C1/C(=C/c2ccc(O)cc2)SC(=S)N1Cc1cccnc1	u	0.8%	-1.0%	i	2.6%
CC(=O)N1CCOc2ccc(S(=O)(=O)N3CCC(C(=O)Nc4cc(C)ccc4C)CC3)cc21	-63.9*	-3.1%	-16.9%	-14.9%	-12.0%
COc1cc(N2C(=O)C=CC2=O)c(OC)cc1Cl	-97.7*	-22.2%	35.5µM*	-1.4%	u
COC(=O)c1cc2oc3ccccc3c2n1Cc1c(F)cccc1Cl	47.8	-16.9%	-15.9%	-14.6%	x
C[C@H](NC(=O)c1nc[nH]c1C(=O)NCc1ccc(CNC(=O)OC(C)(C)C)cc1)c1ccccc1	-14.0	u	31.6µM*	u	7.08µM*
COc1ccc(OC)c(S(=O)(=O)N/N=C\c2ccc3c(c2)OCO3)c1	23.6	-11.5%	50.5%	i	-2.1%
Cc1ccc(CSCCNC(=O)c2ccc(N(C)S(=O)(=O)c3ccccc3)cc2)cc1	-12.3	u	-28.1%	x	11.2µM*

Assay outcomes: PubChem BioAssay, National Center for Advancing Translational Sciences (NCATS)
